# Test results taken from PubChem BioAssay.
# The source made the active and inactive calls.
# Tests used:
# [1] = tested on: Plasmodium falciparum Sir2 (PF13_0152, Sir2A); test: pfSir2 binders on small-molecule microarrays, primary screen, biochemical, small-molecule microarray, 635 nm fluorescence (AID 1098); conditions: small-molecule microarray binding, fluorescence 635 nm; higher = more signal;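 also: score merges spot fluorescence intensity with its signal-to-noise ratio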
# [2] = small-molecule microarray binders of probe aDKK1, primary screen, biochemical, biotinylated probe, 635/667 nm fluorescence (AID 1099); conditions: higher = more signal;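 also: score merges 667nm spot fluorescence with signal to noise across triplicate slides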
# [3] = small-molecule microarray binders of probe aCHRDL2, primary screen, biochemical, biotinylated probe, 635/667 nm fluorescence (AID 1100); conditions: higher = more signal
# [4] = splicing luciferase reporter signal modulators, primary screen, spliceosome inhibition project, cell-based, HEK293, splice +/- reporter (AID 1101); conditions: luminescence, 24 h, higher = more signal, called active from +8 up or from −8 down;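 also: HEK293 cells carrying a splicing-competent luciferase reporter gene; test concentration not given here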
# [5] = molecular target: Fibroblast growth factor 10 (Homo sapiens) (UniProt O15520); test: FGF10 binders on small-molecule microarrays, primary screen, biochemical, small-molecule microarray, 635 nm fluorescence (AID 1102); conditions: FGF10 binding, fluorescence 635 nm, higher = more signal
# [6] = tested on: glycogen synthase kinase-3 (GSK3A per assay name; protocol says GSK3B); test: GSK3 binders on small-molecule microarrays, primary screen, biochemical, small-molecule microarray, 635 nm fluorescence, GSK3A (AID 1103); conditions: small-molecule microarray binding, fluorescence 635 nm; higher = more signal; also: the record names both GSK3A and GSK3B
# [7] = molecular target: Epidermal growth factor receptor (Homo sapiens) (UniProt P00533); test: EGFR binders on small-molecule microarrays, primary screen, biochemical, small-molecule microarray, 635 nm fluorescence (AID 1104); conditions: EGFR binding, higher = more signal;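 also: score merges 667 nm emission intensity with spot signal to noise over triplicate slides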
# [8] = molecular target: Follistatin-related protein 3 (Homo sapiens) (UniProt O95633); test: FSTL3 binders on small-molecule microarrays, primary screen, biochemical, small-molecule microarray, 635 nm fluorescence (AID 1105); conditions: FSTL3 binding, higher = more signal;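 also: score merges emission near 667 nm and signal to noise per printed spot across three slides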
# [9] = molecular target: Dickkopf-related protein 1 (Homo sapiens) (UniProt O94907); test: DKK1 binders on small-molecule microarrays, primary screen, biochemical, small-molecule microarray, 635 nm fluorescence scan (AID 1106); conditions: DKK1 binding, higher = more signal;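 also: score merges emission near 667 nm with signal to noise over three replicate slides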
# [10] = tested on: Inhibin beta A chain (activin A); test: INHBA (activin A) binders on microarrays, primary screen, biochemical, small-molecule microarray, 635 nm fluorescence scan (AID 1107); conditions: small-molecule microarray binding, higher = more signal;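 also: mouse activin A protein probed at 4.33 µg/mL on printed slides; score merges bound-protein fluorescence near 667 nm with spot signal-to-noise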
# [11] = tested on: Human papillomavirus type 1a protein E7 (residues 44-93); test: HPV1a E7 fragment binders on microarrays, primary screen, biochemical, small-molecule microarray, residues 44-93, 635 nm fluorescence (AID 1108); conditions: small-molecule microarray binding, fluorescence 635 nm; higher = more signal;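 also: E7 fragment applied at 1 µg/mL in TBST for 1 h at 4 C; score combines spot fluorescence with its signal to noise ratio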
# [12] = modulators of HCV replicon luciferase signal, primary screen, HCV replication inhibitor project, Huh7 cells, luciferase reporter (AID 1109); conditions: 48 h, higher = more signal;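 also: huh7 hepatoma cells harbouring a luciferase neomycin HCV replicon reporter; luciferase luminescence as measure of HCV replicon replication; test concentration not given here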
# [13] = molecular target: Left-right determination factor 2 (Homo sapiens) (UniProt O00292); test: LEFTY2 binders on small-molecule microarrays, primary screen, biochemical, small-molecule microarray, 635 nm fluorescence scan (AID 1110); conditions: LEFTY2 binding, higher = more signal
# [14] = molecular target: Calmodulin-1 (Homo sapiens) (UniProt P0DP23); test: CALM1 binders on microarrays, EGTA buffer, profiling panel, biochemical, small-molecule microarray, Cy5-labelled CALM1 (AID 1111); conditions: Cy5-CALM1 binding fluorescence, higher = more signal;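 also: labelled calmodulin applied in Tris saline Tween buffer holding calcium plus EGTA and DTT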
# [15] = molecular target: Calmodulin-1 (Homo sapiens) (UniProt P0DP23); test: calcium-bound CALM1 binders on microarrays, profiling panel, artefact control for SMM control-protein annotation, biochemical, small-molecule microarray, Cy5-labelled CALM1, plus calcium (AID 1112); conditions: Cy5-CALM1 binding fluorescence, higher = more signal;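 also: score merges spot fluorescence with signal to noise from triplicate slides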
# [16] = small-molecule microarray binders of probe aWnt5a, primary screen, biochemical, biotinylated probe, 635/667 nm fluorescence (AID 1113); conditions: higher = more signal;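 also: score merges 667 nm fluorescence intensity with signal-to-noise per printed feature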
# [17] = small-molecule microarray binders of probe aShh, primary screen, biochemical, biotinylated probe, 635/667 nm fluorescence (AID 1114); conditions: higher = more signal;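 also: probe is biotin-labelled aShh protein from a stem cell growth factor screen; measures binding of labelled protein to compounds printed on the slide; score merges feature fluorescence at 667 nm with signal-to-noise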
# [18] = small-molecule microarray binders of probe aNog, primary screen, biochemical, biotinylated probe, 635/667 nm fluorescence (AID 1115); conditions: higher = more signal;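 also: probe is biotinylated aNog protein used at 0.15 µg/mL for 1 h at 4 C; z-score combines 667 nm fluorescence of each spot with its signal to noise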
# [19] = molecular target: Torsin-1A-interacting protein 1 (Homo sapiens) (UniProt Q5JTV8); test: LAP1 binders from COS7 cell lysate, primary screen, small-molecule microarray, 635/667 nm fluorescence (AID 1116); conditions: COS7-hLAP1 lysate binding, 635 nm fluorescence, higher = more signal
# [20] = molecular target: Alpha-bungarotoxin (Bungarus multicinctus) (UniProt P60615); test: alpha-bungarotoxin binders on microarray, profiling panel, artefact control for SMM control protein annotation, biochemical, small-molecule microarray, Alexa647 label, 635/667 nm fluorescence (AID 1117); conditions: alpha-BTX-A647 binding fluorescence, higher = more signal
# Sequence of Alpha-bungarotoxin (Bungarus multicinctus) (P60615 whole entry, looked up): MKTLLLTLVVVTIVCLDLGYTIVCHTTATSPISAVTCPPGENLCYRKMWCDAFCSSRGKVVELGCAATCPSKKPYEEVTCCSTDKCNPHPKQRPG
# Sequence of Dickkopf-related protein 1 (Homo sapiens) (O94907 whole entry, looked up): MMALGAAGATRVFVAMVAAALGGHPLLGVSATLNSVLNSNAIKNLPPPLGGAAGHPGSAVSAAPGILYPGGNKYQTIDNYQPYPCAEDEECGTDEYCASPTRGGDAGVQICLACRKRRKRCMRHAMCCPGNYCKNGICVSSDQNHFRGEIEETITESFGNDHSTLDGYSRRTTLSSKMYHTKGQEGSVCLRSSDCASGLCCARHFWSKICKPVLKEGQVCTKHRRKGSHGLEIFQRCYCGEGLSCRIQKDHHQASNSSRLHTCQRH
# Sequence of Follistatin-related protein 3 (Homo sapiens) (O95633 whole entry, looked up): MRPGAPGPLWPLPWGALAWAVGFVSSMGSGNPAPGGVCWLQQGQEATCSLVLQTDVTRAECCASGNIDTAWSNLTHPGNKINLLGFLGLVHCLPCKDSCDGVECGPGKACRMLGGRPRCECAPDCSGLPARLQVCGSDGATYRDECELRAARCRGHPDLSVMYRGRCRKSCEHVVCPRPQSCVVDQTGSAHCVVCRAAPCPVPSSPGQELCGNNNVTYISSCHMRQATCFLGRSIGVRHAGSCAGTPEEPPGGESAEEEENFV
# Sequence of Torsin-1A-interacting protein 1 (Homo sapiens) (Q5JTV8 whole entry, looked up): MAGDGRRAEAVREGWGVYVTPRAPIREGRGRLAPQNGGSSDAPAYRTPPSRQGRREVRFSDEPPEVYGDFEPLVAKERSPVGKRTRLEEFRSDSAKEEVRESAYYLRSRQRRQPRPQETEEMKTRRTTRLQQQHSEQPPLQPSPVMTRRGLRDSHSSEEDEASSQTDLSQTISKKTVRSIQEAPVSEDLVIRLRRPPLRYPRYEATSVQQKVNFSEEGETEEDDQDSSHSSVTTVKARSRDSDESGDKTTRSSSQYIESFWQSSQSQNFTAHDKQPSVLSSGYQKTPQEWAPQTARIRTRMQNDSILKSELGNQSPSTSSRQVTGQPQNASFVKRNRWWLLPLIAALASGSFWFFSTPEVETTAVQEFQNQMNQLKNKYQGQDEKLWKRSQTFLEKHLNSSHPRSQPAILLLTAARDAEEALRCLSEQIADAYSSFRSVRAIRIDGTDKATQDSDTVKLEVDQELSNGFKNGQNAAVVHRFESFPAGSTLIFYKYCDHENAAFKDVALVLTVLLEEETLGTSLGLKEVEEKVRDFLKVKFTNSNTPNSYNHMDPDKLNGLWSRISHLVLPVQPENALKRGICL
# Sequence of Epidermal growth factor receptor (Homo sapiens) (P00533 whole entry, looked up): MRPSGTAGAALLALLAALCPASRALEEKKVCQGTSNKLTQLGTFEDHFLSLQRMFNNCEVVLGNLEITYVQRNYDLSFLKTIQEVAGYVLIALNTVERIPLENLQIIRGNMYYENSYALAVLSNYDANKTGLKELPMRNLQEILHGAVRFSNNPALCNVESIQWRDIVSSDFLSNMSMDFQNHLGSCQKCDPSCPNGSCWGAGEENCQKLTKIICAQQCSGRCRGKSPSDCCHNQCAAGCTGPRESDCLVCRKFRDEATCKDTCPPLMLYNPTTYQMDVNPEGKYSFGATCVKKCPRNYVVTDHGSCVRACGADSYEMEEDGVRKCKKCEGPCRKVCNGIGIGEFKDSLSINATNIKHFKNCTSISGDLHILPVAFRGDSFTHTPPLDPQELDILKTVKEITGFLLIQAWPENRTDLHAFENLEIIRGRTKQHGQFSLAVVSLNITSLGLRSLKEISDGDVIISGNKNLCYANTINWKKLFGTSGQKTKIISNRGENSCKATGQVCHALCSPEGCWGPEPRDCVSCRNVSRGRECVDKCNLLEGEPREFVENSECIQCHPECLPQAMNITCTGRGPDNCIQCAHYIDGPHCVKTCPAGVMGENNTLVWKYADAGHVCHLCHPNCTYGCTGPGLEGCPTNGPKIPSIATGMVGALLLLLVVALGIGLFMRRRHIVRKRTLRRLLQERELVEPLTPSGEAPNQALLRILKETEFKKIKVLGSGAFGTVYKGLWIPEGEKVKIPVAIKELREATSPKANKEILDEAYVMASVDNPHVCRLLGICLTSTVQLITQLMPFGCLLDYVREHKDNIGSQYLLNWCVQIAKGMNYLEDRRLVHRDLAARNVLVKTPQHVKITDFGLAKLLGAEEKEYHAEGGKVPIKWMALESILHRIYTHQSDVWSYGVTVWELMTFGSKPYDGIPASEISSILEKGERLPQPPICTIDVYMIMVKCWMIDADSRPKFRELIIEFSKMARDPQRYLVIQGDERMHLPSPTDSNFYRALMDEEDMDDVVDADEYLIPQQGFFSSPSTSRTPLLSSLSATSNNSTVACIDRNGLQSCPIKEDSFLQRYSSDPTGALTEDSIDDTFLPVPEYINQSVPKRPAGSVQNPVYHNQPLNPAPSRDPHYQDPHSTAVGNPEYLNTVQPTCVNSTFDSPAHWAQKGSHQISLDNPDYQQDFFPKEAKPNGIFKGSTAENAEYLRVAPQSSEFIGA
# Sequence of Fibroblast growth factor 10 (Homo sapiens) (O15520 whole entry, looked up): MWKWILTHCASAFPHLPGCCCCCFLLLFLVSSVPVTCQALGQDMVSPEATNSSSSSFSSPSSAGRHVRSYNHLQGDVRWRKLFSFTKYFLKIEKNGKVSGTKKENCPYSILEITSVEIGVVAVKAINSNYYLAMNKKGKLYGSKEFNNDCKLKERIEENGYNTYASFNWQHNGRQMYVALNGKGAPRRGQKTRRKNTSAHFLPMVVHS
# Sequence of Left-right determination factor 2 (Homo sapiens) (O00292 whole entry, looked up): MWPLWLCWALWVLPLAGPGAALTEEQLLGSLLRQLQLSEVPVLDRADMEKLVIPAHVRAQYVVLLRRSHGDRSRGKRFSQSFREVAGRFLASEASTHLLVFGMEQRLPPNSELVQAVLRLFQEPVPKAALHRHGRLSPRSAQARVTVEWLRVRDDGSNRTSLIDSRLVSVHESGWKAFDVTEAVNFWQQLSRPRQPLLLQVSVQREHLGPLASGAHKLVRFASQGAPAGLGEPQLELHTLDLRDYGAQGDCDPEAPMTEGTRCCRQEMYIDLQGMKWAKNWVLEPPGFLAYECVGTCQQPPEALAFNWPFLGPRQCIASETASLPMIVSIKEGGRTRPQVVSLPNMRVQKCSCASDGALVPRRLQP
SMILES,composite z-score [1],composite z-score [2],composite z-score [3],z-score [4],composite z-score [5],composite z-score [6],composite z-score [7],composite z-score [8],composite z-score [9],composite z-score [10],composite z-score [11],z-score [12],composite z-score [13],composite z-score [14],composite z-score [15],composite z-score [16],composite z-score [17],composite z-score [18],composite z-score [19],composite z-score [20]
COCCCNC(=O)[C@@]1(Sc2ccc(C)cc2)CC(=O)N(Cc2ccccc2)[C@@H]1c1ccc(CO)cc1I,0.179,0.996,1.31,-0.606 (inactive),-0.144,-0.969,-1.28,-0.238,-1.4,1.12,0.362,-2.02,-1.54,-1.11,0.214,-0.0928,-0.0362,-0.176,1.5,1.23
CCOC(=O)CCN1C(=O)[C@H]2[C@H]3[C@H](O)[C@H](O)CC(=NOCc4ccccc4)[C@@H]3CC[C@H]2C1=O,0.174,-0.206,-0.608,0.0671 (inactive),0.526,0.597,0.641,0.749,0.4,0.0727,-0.482,-1.08,0.591,-0.138,-0.848,-0.0125,-0.243,0.107,-0.0594,0.419
O=C1[C@H]2[C@H]3[C@H](O)[C@H](O)CC(=NOCc4ccccc4)[C@H]3CC[C@H]2C(=O)N1c1ccc(F)cc1F,-0.183,-0.268,-0.675,-0.772 (inactive),0.266,0.167,0.534,-0.0913,0.0949,-0.364,-0.642,0.473,0.349,-0.251,-0.349,-0.123,-0.339,-0.47,-0.273,-0.0546
CC(C)CN1CCc2nc(-c3ccccc3)c3c(c2CC1)CO[C@@H](C)C3,-0.232,0.256,-0.469,0.00565 (inactive),0.515,0.123,0.471,0.202,0.718,0.157,-0.749,-0.747,0.774,-0.268,-0.177,0.027,0.191,-0.138,0.12,0.405
N#Cc1ccc(NN2C(C(O)c3cc(C(F)(F)F)cc(C(F)(F)F)c3)C=CC3C(=O)N(c4ccccc4)C(=O)C32)cc1 (stereo not given),0.666,0.175,1.04,0.628 (inactive),1.03,1.28,0.292,1.02,-0.62,0.733,1.39,-1.99,0.224,2.44,0.892,-0.0009,0.0326,-0.753,1.73,0.692
CCCC[C@H]1OB(O)C[C@H]2C1=C(C)C[C@H]1C(=O)N(C)C(=O)[C@H]12,0.0529,-0.0166,-0.372,0.238 (inactive),0.944,0.774,0.259,1.27,0.558,0.131,0.736,-0.686,0.654,-0.0405,0.06,-0.0462,-0.243,0.322,-0.368,0.27
CC(C)OC(=O)C=C1C[C@@H](c2ccc(C#N)cc2)O[C@@H](c2ccc(C#N)cc2)O1,1.07,0.738,0.407,-0.159 (inactive),1.44,1.29,0.87,1.4,0.189,-0.106,1.45,-2.19,0.701,0.857,0.621,0.178,0.0875,0.229,1.22,1.09
